Sampled rows, rich in hits. Any-hit rate of the full collection: about 5.4%.
PNC assembly inh = High Content Assay for Compounds that inhibit the Assembly of the Perinucleolar Compartment; AID 2417, 2010; activity change (PNC), negative = inhibition, % at 10 µM; PC3M PTB-GFP, PNC prevalence imaging, 16 h; stronger effect = lower value; 3.1% of 140,000 active;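 active = readout at or below -70, meaning at least 70% loss of cells showing the perinucleolar compartment, a nuclear body marking cancer cells; inconclusive = readout between -30 and a set limit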;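 note: plate controls were DMSO wells for no effect and camptothecin positive control wells for full effect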
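Read-out is percentage of cells bearing a perinucleolar compartment, from automated 20x imaging of fixed, Hoechst-stained PC3M PTB-GFP cells. Cells were seeded 4 h, then exposed 16 h to compound (23 nl of library stock) in duplicate plates.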
IMPase inh = qHTS Assay for Identifying the Cell-Membrane Permeable IMPase Inhibitors | Inositol monophosphatase 1 (Rattus norvegicus), P97697 | inhibition (IP1 accumulation), % at 46.1 µM | 120,000 tested, under 10 active | CHO-M1 cells, IP1 accumulation, HTRF TR-FRET ratio | AID 901, 2007; active = well fitted curve in the direction sought with a large enough effect in the signal ratio, not every such curve was filed as active; inconclusive = small, poorly fitted or top-dose-only effect, or a change in a side signal; inactive = no such curve, though single readings can be large or run the other way; the % refers to the signal ratio;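 note: cells stimulated with carbachol in lithium chloride buffer; plate controls were DMSO basal wells for no effect and reference inhibitor wells for full effect; higher means more IMPase inhibition seen as more IP1 and lower FRET ratio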
Target sequence (P97697 whole entry, looked up): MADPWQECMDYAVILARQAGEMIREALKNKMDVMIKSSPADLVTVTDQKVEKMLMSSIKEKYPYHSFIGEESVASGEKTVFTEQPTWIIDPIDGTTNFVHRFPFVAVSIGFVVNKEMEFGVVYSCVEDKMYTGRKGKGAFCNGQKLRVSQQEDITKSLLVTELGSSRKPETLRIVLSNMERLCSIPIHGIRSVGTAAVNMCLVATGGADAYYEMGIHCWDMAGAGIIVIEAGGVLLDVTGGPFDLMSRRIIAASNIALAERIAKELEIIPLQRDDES
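In this qHTS, compounds (final up to 46 uM) act on CHO-M1 cells that are then activated through the M1 receptor with carbachol, in pH 7.4 buffer containing 50 mM LiCl, for 30 min. IP1 accumulation is quantified by the IP-One immunoassay.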
15-hLO-2 inh = qHTS Assay for Inhibitors of 15-hLO-2 (15-human lipoxygenase 2) | Potency, µM (doses to about 57.1 µM), without a hit: top-dose activity change, negative = inhibition, most hits filed as inhibitors | AID 881, 2007 | purified 15hLO-2, xylenol orange hydroperoxide absorbance | Polyunsaturated fatty acid lipoxygenase ALOX15B (Homo sapiens), O15296 | 0.56% of 110,000 active; note: potency is the fitted concentration of half-maximal effect; nearly all actives have a fitted effect of over 60% in size
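Purified human 15hLO-2 (50 nM) preincubated 15 min with compound, then 45 uM arachidonic acid for 90 min at RT in 25 mM Hepes pH 7.5, 0.01% Triton X-100. Hydroperoxide detected by Fe-xylenol orange; 573/405 nm absorbance ratio.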
IMPase Li cell = qHTS Assay for Identifying the Cell-Membrane Permeable IMPase Inhibitors: Potentiation with Lithium; 0.35% of 210,000 active; CHO-M1 cells, IP1 TR-FRET (IP-One), carbachol + lithium; Potency, µM (titrated, usually from 59.4 µM), for inactives: top-dose activity, negative = IMPase inhibition, hits mostly inhibitors; AID 1457, 2008;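 note: IP1 builds up when IMPase is blocked and the TR-FRET signal falls; potency is the fitted concentration of half-maximal effect; plate controls were basal vehicle for no effect and high inhibitor control for full effect; nearly all actives have a fitted effect of over 50% in size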
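CHO-M1, 2000 cells/well, 16–30 h culture; cpd + low Li+, 30 min 37C; lysis with d2-IP1/Eu-anti-IP1 Ab, 10 min RT; TR-FRET 665/620 ratio and 620 channel; AC50 via Hill.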
12-hLO inh = qHTS Assay for Inhibitors of 12-hLO (12-human lipoxygenase). Potency, µM (titrated, usually from 57.1 µM), inactives show top-dose activity change, negative = inhibition, hits mostly inhibitors. AID 1452, 2008. purified 12-hLO, xylenol orange hydroperoxide absorbance. Polyunsaturated fatty acid lipoxygenase ALOX12 (Homo sapiens), P18054. 0.12% of 150,000 active; note: potency is the fitted concentration of half-maximal effect; nearly all actives have a fitted effect of over 55% in size
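Lipoxygenase turnover measured by absorbance at 573 and 405 nm after Fe-XO development. Human 12hLO 150 nM, arachidonate 40 uM, pH 7.0 Hepes buffer with detergent; 15 min compound preincubation, 30 min reaction.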
HPGD block = qHTS Assay for Inhibitors of HPGD (15-Hydroxyprostaglandin Dehydrogenase) | 15-hydroxyprostaglandin dehydrogenase [NAD(+)] (Homo sapiens), P15428 | purified HPGD, NADH fluorescence kinetic, PGE2 substrate | Potency, µM, without a hit: at the highest dose activity change, negative = inhibition, usual class: inhibitors | 4.3% of 150,000 active; active = well fitted inhibition curve with a large enough effect, not every such curve was filed as active; inconclusive = small, poorly fitted or top-dose-only effect, or another doubt; inactive = no such curve, though single readings can be large or run the other way; note: potency is the fitted concentration of half-maximal effect
Target sequence (P15428 whole entry, looked up): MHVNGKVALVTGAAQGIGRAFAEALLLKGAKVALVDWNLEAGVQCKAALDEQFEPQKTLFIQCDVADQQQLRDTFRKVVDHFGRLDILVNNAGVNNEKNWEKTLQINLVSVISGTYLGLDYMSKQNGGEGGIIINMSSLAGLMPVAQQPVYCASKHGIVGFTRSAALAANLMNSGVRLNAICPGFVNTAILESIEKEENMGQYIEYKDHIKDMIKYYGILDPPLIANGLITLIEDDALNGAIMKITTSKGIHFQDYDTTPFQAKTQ
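20 nM HPGD preincubated 15 min at room temperature with compound in 50 mM Tris-HCl pH 8, 0.01% Tween 20. Started with 1 mM NAD+ and 30 uM prostaglandin E2; NADH fluorescence (360/450 nm) read 5 times over 30-s intervals, last minus first.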
* = called active by the depositor; ! = not active in a repeat; [ ] = dose if it differs, or a comment. Unless noted, calls come from the whole dose curve; as a rule, active = well fitted curve in the direction sought with a large enough effect; inconclusive = small, poorly fitted or top-dose-only effect, or another doubt; inactive = no such curve, though single readings can be large; an effect the other way counts as inactive or inconclusive. Unless noted, % is set by controls: 0 for no effect and ±100 for the full control effect.

For COc1ccccc1-c1cc(C(F)(F)F)nc(S(C)(=O)=O)n1 the results were PNC assembly inh inconclusive, IMPase inh 3, 15-hLO-2 inh 0%, IMPase Li cell 3%[38.3 µM], 12-hLO inh 2% and HPGD block 25µM*.
`COc1ccc(-c2nc(SCC(=O)Nc3ccc4c(c3)OCCO4)c(-c3ccc(C)cc3)[nH]2)cc1OC` gave IMPase inh 9.
Screening CCOc1ccccc1Nc1nc2ccccc2nc1NS(=O)(=O)c1ccc(Cl)cc1 returned IMPase inh 2.
For CCOC(=O)c1ccc(NC(=O)CC2SC(=NC)N(C)C2=O)cc1 (centres undefined) the results were PNC assembly inh inconclusive, IMPase inh -9, 15-hLO-2 inh -8%, IMPase Li cell 16%[38.3 µM], 12-hLO inh 1% and HPGD block -9%.
For CN(c1ccccc1)c1ccc(/C=C(\C#N)c2nnc3n2CCCCC3)cc1[N+](=O)[O-] the results were PNC assembly inh -91*, IMPase inh -1 and 12-hLO inh -3%.
Screening O=C(c1ccc(F)cc1)C1CCN(CCn2c(=O)[nH]c3ccccc3c2=O)CC1 returned IMPase inh 4, 15-hLO-2 inh 23%, IMPase Li cell 35%, 12-hLO inh inconclusive and HPGD block 3.5µM*!.
`NC(=O)/C(=N\OC(=O)c1ccco1)c1nc(-c2ccc(Br)cc2)cs1` gave PNC assembly inh 3, IMPase inh -4, 15-hLO-2 inh 6%, IMPase Li cell -4%[38.3 µM], 12-hLO inh -10% and HPGD block 13µM*.
For Fc1ccccc1OCCSc1nnnn1-c1ccccc1 the results were PNC assembly inh inconclusive, IMPase inh 10, 15-hLO-2 inh -12%, IMPase Li cell 37%[38.3 µM], 12-hLO inh -7% and HPGD block 16µM*.
For Cc1ccc(/C=N/NS(=O)(=O)c2ccc([N+](=O)[O-])cc2)o1 the results were PNC assembly inh -2, IMPase Li cell -3%, 12-hLO inh -4% and HPGD block -3%.
For CCSc1nc2c(c(-c3ccc(C)o3)c1C#N)CCCC2 the results were PNC assembly inh -100*, IMPase inh 3, IMPase Li cell 7%, 12-hLO inh -2% and HPGD block inconclusive.
Cc1occc1C(=O)NN=C1C2CC3CC(C2)CC1C3 was read as PNC assembly inh -100*, IMPase inh inconclusive, IMPase Li cell -1%, 12-hLO inh -1% and HPGD block -7%.
For CCCCc1nc2c(c3c1C[C@H](C)OC3)CN(C(=O)N[C@H](C(=O)OC)C(C)C)CC2 the results were IMPase Li cell -10%, 12-hLO inh 3%[11.4 µM] and HPGD block -1%.
For Cc1ccc(-c2cc(C(F)F)n3ncc(C(=O)N4CCCc5ccccc54)c3n2)cc1 the results were PNC assembly inh -100*, IMPase inh 10, IMPase Li cell 19%, 12-hLO inh 6% and HPGD block -15%.
For Cc1cc(N(C)C)c(C#N)c(NCc2ccccc2)n1 the results were PNC assembly inh 27, IMPase inh 11, 15-hLO-2 inh 7%, IMPase Li cell 0%[38.3 µM], 12-hLO inh -4% and HPGD block -25%.
For CCOC(=O)c1cnc(SC)nc1Sc1cc(Cl)ccc1Cl the results were PNC assembly inh 27, IMPase inh -2, 15-hLO-2 inh -1%, IMPase Li cell 15%[38.3 µM], 12-hLO inh -4% and HPGD block 7.1µM*.
`CCOC(=O)CSc1nc2cc(C(=O)NCC3CCCO3)ccc2c(=O)n1Cc1ccco1` (centres undefined) gave PNC assembly inh -88*, IMPase inh 7, 15-hLO-2 inh 5%, IMPase Li cell 3%[38.3 µM], 12-hLO inh -2% and HPGD block -25%.

Assay outcomes from PubChem BioAssay.
